About 83,000 compounds went through this panel and 20% of them were active in at least one assay; those are over-represented in the sample as a whole.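 Single-concentration screen, 48 h exposure, 96-well plates. Endpoint: percent growth. Below 10 = active.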 Values without a mark were called inactive. Active and inactive are the calls of the source.
test system: NCI-H322M lung; assay: NCI-60 one-dose screen, 48 h (100 = growth as untreated, 0 = no growth, -100 = all killed); conditions: 10 µM unless noted

Question: Which growth does the source give for `Cn1cc(-c2ccc3c(Nc4cccc(NC(=O)Nc5cccc(F)c5)c4)ncnc3c2)cn1` here?
Answer: 40.7%

Question: With `CC(C)(C)n1cc(-c2ccnc(NCCNS(=O)(=O)c3ccc(C(F)(F)F)cc3)c2)c(-c2ccccc2)n1` as the compound, how does the growth read?
Answer: 99.5%

Question: Which growth does the source give for `Cc1nn(C)c2ncnc(Nc3ccccc3Br)c12` here?
Answer: 106%

Question: Which growth does the source give for `COc1ccc(C(=O)C2OC3=C(C(=O)CC(C)(C)C3)C2c2cccc(Oc3ccccc3)c2)cc1` (stereo not drawn) here?
Answer: 95.1%

Question: For `O=C(Nc1ccc2[nH]ncc2c1)c1csc(Nc2ccccc2)n1`, which growth is on record?
Answer: 46.5%

Question: With `c1ccc(-c2cn3nc(-c4c[nH]c5ccccc45)sc3n2)cc1` as the compound, how does the growth read?
Answer: 71.4%

Question: How did the growth turn out when `COc1cc(OCc2cccc(-c3ccccc3)c2C)cc(OC)c1CN1CCCCC1C(=O)NCCOCCOCCN` (stereo not drawn) was run?
Answer: 89.6%

Question: With `COc1cc(OC)cc(C(=O)Nc2cnc(Nc3ccc(N4CCOCC4)nc3)nc2Oc2ccc(C(F)(F)F)cc2)c1` as the compound, how does the growth read?
Answer: 77.4%

Question: `Cc1ccc(-c2nc(C#N)c(S(=O)(=O)n3nc(C)cc3N)o2)cc1` was tested. Which growth did it give?
Answer: 91%

Question: `CCN1CCN(CCOc2ccc(CNc3ccc4nc(CCC5CCCCC5)[nH]c4c3)cc2)CC1` was tested. Which growth did it give?
Answer: 66.1%

Question: How did the growth turn out when `COc1ccc(NC(=O)c2ccc(NC3=C(c4ccc(Cl)cc4)C(=O)NC3=O)cc2)cc1` was run?
Answer: 85.2%

Question: How did the growth turn out when `CC(=O)OCCOc1cc(Cl)c(Cl)cc1Cl` was run?
Answer: 112%

Question: `Oc1ccc(C(c2ccc(O)cc2)c2ccc(Cl)cn2)cc1` was tested. Which growth did it give?
Answer: -18.9% (active)

Question: Which growth does the source give for `CCCS(=O)(=O)Nc1cccc(Nc2ncnc3cc(NC(=O)CCl)ccc23)c1Cl` here?
Answer: 3.52% (active)

Question: For `c1ccc2c(-c3cnn4cc(-c5ccc(N6CCNCC6)cc5)cnc34)ccnc2c1`, which growth is on record?
Answer: -55.5% (active)

Question: How did the growth turn out when `COc1ccc(C(=O)/C=C/c2ccc(C)cc2)cc1S(N)(=O)=O` was run?
Answer: 36.1%

Question: With `O=C(OCC(O)(CO)C(=O)NC12CC3CC(CC(C3)C1)C2)c1ccc(Cl)cc1` (stereo not drawn) as the compound, how does the growth read?
Answer: 103%

Question: How did the growth turn out when `O=C(Nc1cccc(Cn2c(=O)[nH]c3ccc(Oc4ncccn4)cc3c2=O)c1)c1cccc(Cl)c1` was run?
Answer: 75.5%

Question: How did the growth turn out when `Cn1ccnc1C(=O)/C=C/c1ccc(C(=O)Nc2ccccc2F)cc1` was run?
Answer: 14.6%

Question: `O=C(Oc1ccccc1)c1cc(O)c(O)c(O)c1` was tested. Which growth did it give?
Answer: 54.8%

Question: With `CN(C)CCOc1ccc(/C(=C(/CCCCCCCCCC[P+](c2ccccc2)(c2ccccc2)c2ccccc2)c2ccccc2)c2ccccc2)cc1` as the compound, how does the growth read?
Answer: -96.6% (active)

Question: For `Clc1nc(N2CCC[N+]3(CC2)CC[N+]2(CCCNCC2)CC3)nc(N2CCC[N+]3(CC2)CC[N+]2(CCCNCC2)CC3)n1` (stereo not drawn), which growth is on record?
Answer: 99.7%

Question: Which growth does the source give for `Clc1ccc(C2=Nn3c(nnc3-c3cc(Cl)cc(Cl)c3Cl)SC2)cc1` here?
Answer: 71.4%

Question: For `COc1ccc(C(=O)/C=C/Nc2cc(-c3ccccc3)nn2-c2ccccc2)cc1`, which growth is on record?
Answer: 93.2%

Question: Which growth does the source give for `COc1cc(C2=Nc3c(N)nc(N)nc3NC(c3cccc(Nc4ccnc5cc(C(F)(F)F)ccc45)c3)C2)cc(OC)c1OC` (stereo not drawn) here?
Answer: 86.9%

Question: Which growth does the source give for `CC(=O)O[C@H]1CC[C@@]2(C)C(=CC[C@@H]3[C@@H]2CC[C@]2(C)C(Cl)=C(c4nc5ccc(Cl)cn5c4NC(C)(C)C)C[C@@H]32)C1` here?
Answer: 96.1%

Question: `COc1ccc(C2=NN3C(C2)c2cc(Br)ccc2OC3c2ccncc2)cc1` (stereo not drawn) was tested. Which growth did it give?
Answer: 76.4%

Question: For `COc1cc(-c2c(-c3ccccc3)c[nH]c2C(=O)NCCCO)c(OC)c2c1OCO2`, which growth is on record?
Answer: 95.9%

Question: Which growth does the source give for `CC(C)(C)c1ccc(C(=O)Nc2sc3c(c2C#N)CCC(=O)C3)cc1` here?
Answer: 86.6%

Question: Which growth does the source give for `COc1ccc(Nc2nccc(Nc3ccc4[nH]ncc4c3)n2)cc1` here?
Answer: 63.2%

Question: How did the growth turn out when `COc1ccc(-c2nc(SCCC(C)C)nc(N/N=C(/C)c3ccc(N)cc3)c2C#N)cc1` was run?
Answer: 86%

Question: With `Nc1cc(-c2ccc(Cl)cc2)nn1-c1nc(-c2ccc(Br)cc2)cs1` as the compound, how does the growth read?
Answer: 93.3%

Question: Which growth does the source give for `FC(F)(F)c1cc(N2CCCCC2)nc(NCCCNc2ccnc3cc(Cl)ccc23)n1` here?
Answer: 80%

Question: `CCOC(=O)C1=C(c2ccccc2)N=C2SC=C(c3cccc([N+](=O)[O-])c3)N2C1c1ccc(O)cc1` (stereo not drawn) was tested. Which growth did it give?
Answer: 96.3%

Question: `COc1ccccc1-c1nc2ccc3[nH]ncc3c2c2c1CCCC2` was tested. Which growth did it give?
Answer: 82.8%

Question: For `C=C(C)Cn1c(SCC(=O)c2cccs2)nc2sc3c(c2c1=O)CCCC3`, which growth is on record?
Answer: 67.9%

Question: How did the growth turn out when `COC(=O)c1nc(-c2ccccc2)oc1S(=O)(=O)N1CCN(c2ccc(OC)cc2)CC1` was run?
Answer: 91.1%

Question: Which growth does the source give for `CCN(CC)CCCNc1cc(OC)cc2cccnc12` here?
Answer: 107%

Question: `CC(C)n1nc(-c2ccc3oc(N)nc3c2)c2c(N)ncnc21` was tested. Which growth did it give?
Answer: -7.33% (active)

test system: HOP-62 NSCLC; assay: as above; conditions: 10 µM unless noted

Question: How did the growth turn out when `Cn1cc(-c2ccc3c(Nc4cccc(NC(=O)Nc5cccc(F)c5)c4)ncnc3c2)cn1` was run?
Answer: 42.8%

Question: For `CC(C)(C)n1cc(-c2ccnc(NCCNS(=O)(=O)c3ccc(C(F)(F)F)cc3)c2)c(-c2ccccc2)n1`, which growth is on record?
Answer: 97.8%

Question: How did the growth turn out when `Cc1nn(C)c2ncnc(Nc3ccccc3Br)c12` was run?
Answer: 101%

Question: `COc1ccc(C(=O)C2OC3=C(C(=O)CC(C)(C)C3)C2c2cccc(Oc3ccccc3)c2)cc1` (stereo not drawn) was tested. Which growth did it give?
Answer: 97%

Question: With `O=C(Nc1ccc2[nH]ncc2c1)c1csc(Nc2ccccc2)n1` as the compound, how does the growth read?
Answer: 50.7%

Question: How did the growth turn out when `c1ccc(-c2cn3nc(-c4c[nH]c5ccccc45)sc3n2)cc1` was run?
Answer: 73.6%

Question: With `COc1cc(OCc2cccc(-c3ccccc3)c2C)cc(OC)c1CN1CCCCC1C(=O)NCCOCCOCCN` (stereo not drawn) as the compound, how does the growth read?
Answer: 89.8%

Question: With `COc1cc(OC)cc(C(=O)Nc2cnc(Nc3ccc(N4CCOCC4)nc3)nc2Oc2ccc(C(F)(F)F)cc2)c1` as the compound, how does the growth read?
Answer: 43.1%

Question: How did the growth turn out when `Cc1ccc(-c2nc(C#N)c(S(=O)(=O)n3nc(C)cc3N)o2)cc1` was run?
Answer: 103%

Question: Which growth does the source give for `CCN1CCN(CCOc2ccc(CNc3ccc4nc(CCC5CCCCC5)[nH]c4c3)cc2)CC1` here?
Answer: 50.4%

Question: Which growth does the source give for `COc1ccc(NC(=O)c2ccc(NC3=C(c4ccc(Cl)cc4)C(=O)NC3=O)cc2)cc1` here?
Answer: 80.8%

Question: `CC(=O)OCCOc1cc(Cl)c(Cl)cc1Cl` was tested. Which growth did it give?
Answer: 103%

Question: With `Oc1ccc(C(c2ccc(O)cc2)c2ccc(Cl)cn2)cc1` as the compound, how does the growth read?
Answer: 61.9%

Question: For `CCCS(=O)(=O)Nc1cccc(Nc2ncnc3cc(NC(=O)CCl)ccc23)c1Cl`, which growth is on record?
Answer: -77.3% (active)

Question: How did the growth turn out when `c1ccc2c(-c3cnn4cc(-c5ccc(N6CCNCC6)cc5)cnc34)ccnc2c1` was run?
Answer: -85.7% (active)

Question: With `COc1ccc(C(=O)/C=C/c2ccc(C)cc2)cc1S(N)(=O)=O` as the compound, how does the growth read?
Answer: 78.1%

Question: Which growth does the source give for `O=C(OCC(O)(CO)C(=O)NC12CC3CC(CC(C3)C1)C2)c1ccc(Cl)cc1` (stereo not drawn) here?
Answer: 103%

Question: Which growth does the source give for `O=C(Nc1cccc(Cn2c(=O)[nH]c3ccc(Oc4ncccn4)cc3c2=O)c1)c1cccc(Cl)c1` here?
Answer: 79.3%

Question: `Cn1ccnc1C(=O)/C=C/c1ccc(C(=O)Nc2ccccc2F)cc1` was tested. Which growth did it give?
Answer: 3.72% (active)

Question: `O=C(Oc1ccccc1)c1cc(O)c(O)c(O)c1` was tested. Which growth did it give?
Answer: 54.9%

Question: Which growth does the source give for `CN(C)CCOc1ccc(/C(=C(/CCCCCCCCCC[P+](c2ccccc2)(c2ccccc2)c2ccccc2)c2ccccc2)c2ccccc2)cc1` here?
Answer: -66% (active)

Question: Which growth does the source give for `Clc1nc(N2CCC[N+]3(CC2)CC[N+]2(CCCNCC2)CC3)nc(N2CCC[N+]3(CC2)CC[N+]2(CCCNCC2)CC3)n1` (stereo not drawn) here?
Answer: 91.1%

Question: Which growth does the source give for `Clc1ccc(C2=Nn3c(nnc3-c3cc(Cl)cc(Cl)c3Cl)SC2)cc1` here?
Answer: 16.2%

Question: `COc1ccc(C(=O)/C=C/Nc2cc(-c3ccccc3)nn2-c2ccccc2)cc1` was tested. Which growth did it give?
Answer: 102%

Question: With `COc1cc(C2=Nc3c(N)nc(N)nc3NC(c3cccc(Nc4ccnc5cc(C(F)(F)F)ccc45)c3)C2)cc(OC)c1OC` (stereo not drawn) as the compound, how does the growth read?
Answer: 86.3%

Question: How did the growth turn out when `CC(=O)O[C@H]1CC[C@@]2(C)C(=CC[C@@H]3[C@@H]2CC[C@]2(C)C(Cl)=C(c4nc5ccc(Cl)cn5c4NC(C)(C)C)C[C@@H]32)C1` was run?
Answer: 90.8%

Question: `COc1ccc(C2=NN3C(C2)c2cc(Br)ccc2OC3c2ccncc2)cc1` (stereo not drawn) was tested. Which growth did it give?
Answer: 79.9%

Question: Which growth does the source give for `COc1cc(-c2c(-c3ccccc3)c[nH]c2C(=O)NCCCO)c(OC)c2c1OCO2` here?
Answer: 98.2%

Question: `CC(C)(C)c1ccc(C(=O)Nc2sc3c(c2C#N)CCC(=O)C3)cc1` was tested. Which growth did it give?
Answer: 49.7%

Question: How did the growth turn out when `COc1ccc(Nc2nccc(Nc3ccc4[nH]ncc4c3)n2)cc1` was run?
Answer: 49%

Question: Which growth does the source give for `COc1ccc(-c2nc(SCCC(C)C)nc(N/N=C(/C)c3ccc(N)cc3)c2C#N)cc1` here?
Answer: 89.9%

Question: How did the growth turn out when `Nc1cc(-c2ccc(Cl)cc2)nn1-c1nc(-c2ccc(Br)cc2)cs1` was run?
Answer: 97.9%

Question: For `FC(F)(F)c1cc(N2CCCCC2)nc(NCCCNc2ccnc3cc(Cl)ccc23)n1`, which growth is on record?
Answer: 73.5%

Question: `CCOC(=O)C1=C(c2ccccc2)N=C2SC=C(c3cccc([N+](=O)[O-])c3)N2C1c1ccc(O)cc1` (stereo not drawn) was tested. Which growth did it give?
Answer: 98.6%

Question: With `COc1ccccc1-c1nc2ccc3[nH]ncc3c2c2c1CCCC2` as the compound, how does the growth read?
Answer: 61.2%

Question: `C=C(C)Cn1c(SCC(=O)c2cccs2)nc2sc3c(c2c1=O)CCCC3` was tested. Which growth did it give?
Answer: 73.5%

Question: With `COC(=O)c1nc(-c2ccccc2)oc1S(=O)(=O)N1CCN(c2ccc(OC)cc2)CC1` as the compound, how does the growth read?
Answer: 94.5%

Question: How did the growth turn out when `CCN(CC)CCCNc1cc(OC)cc2cccnc12` was run?
Answer: 102%

Question: `CC(C)n1nc(-c2ccc3oc(N)nc3c2)c2c(N)ncnc21` was tested. Which growth did it give?
Answer: -25.5% (active)

From PubChem BioAssay (NCI)
